The source of these data is the supplement of paper PMC4709259.

Test [1] deals with Jurkat. The test is described as follows: mean cell size (FSC-A) relative to DMSO control (fraction of control); higher = larger cells. The note with it: 48 h. The method, boiled down: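 Jurkat cells seeded at 600 cells/µl were incubated 1 h, then exposed for 48h to the Enzo Screen-Well FDA Approved Drug Library v2.0 at 25µM in 0.9% (v/v) final DMSO. Drugs that cut counts below 20% of controls were diluted 10-fold and retested, down to 25nM. Cell count and mean cell size (forward scatter area) were read on an Accuri C6 flow cytometer, relative to solvent-only controls. Plates held 6-12 controls; values are means of 3 biological replicates.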

In test [2] the test system is Jurkat. Put plainly: cell count relative to DMSO control (fraction of control); higher = more cells (less growth inhibition). The note with it: 48 h.

Each structure is given as a SMILES string. Structures can show the parent of a compound that is named as a salt. ± gives the standard deviation.

As for `CC(C)[N+]1(C)[C@@H]2CC[C@H]1CC(OC(=O)C(CO)c1ccccc1)C2` (stereo partly drawn) [Ipratropium·Br] (concentration: 25 µM), the mean cell size in test [1] amounted to 1.01 ± 0.029. The cell count in test [2] was 0.704 ± 0.18.

Consider `CC(C(=O)O)c1cccc(Oc2ccccc2)c1` (stereo not drawn) [Fenoprofen Calcium] (concentration: 25 µM), for which the mean cell size in test [1] was found to be 0.901 ± 0.05. In addition, the cell count in test [2] was determined as 0.314 ± 0.15.

Take `Cc1cccn2c(=O)c(-c3nnn[nH]3)cnc12` [Pemirolast Potassium] (concentration: 25 µM): the mean cell size in test [1] was 0.938 ± 0.024. Further, the cell count in test [2] was 0.756 ± 0.11.

`CNCC[C@@H](Oc1ccccc1C)c1ccccc1` [Atomoxetine·HCl] (concentration: 25 µM) gave a mean cell size in test [1] of 0.996 ± 0.05. This molecule gave a cell count in test [2] of 0.81 ± 0.12.

Consider `CCN(CC)C(=O)/C(C#N)=C/c1cc(O)c(O)c([N+](=O)[O-])c1` [Entacapone] (concentration: 25 µM), for which, in test [1], the mean cell size is 1.06 ± 0.055. In test [2], this molecule registered a cell count of 0.519 ± 0.059.

The molecule `CN(C)CCCN1c2ccccc2CCc2ccccc21` [Imipramine·HCl] (concentration: 25 µM) had a mean cell size in test [1] of 0.952 ± 0.045. Also, the cell count in test [2] came to 0.525 ± 0.16.

For the molecule `O=C(O)CCCCCCCC(=O)O` [Azelaic Acid] (concentration: 25 µM), in test [1], the mean cell size was determined as 0.921 ± 0.062. Besides, the cell count in test [2] worked out at 0.477 ± 0.081.

In turn, `Cc1cnc(C(=O)NCCc2ccc(S(=O)(=O)NC(=O)NC3CCCCC3)cc2)cn1` [Glipizide] (concentration: 25 µM) displayed a mean cell size in test [1] of 1.09 ± 0.049. Moreover, the cell count in test [2] is 0.612 ± 0.11.

Consider `CC(=O)N[C@H]1[C@H]([C@H](O)[C@H](O)CO)OC(C(=O)O)=C[C@@H]1NC(=N)N` [Zanamivir] (concentration: 25 µM), for which, in test [1], the mean cell size turned out to be 0.993 ± 0.052. Besides, in test [2], the cell count worked out at 0.647 ± 0.18.

For `CC(=O)O[C@@]12CO[C@@H]1C[C@H](O)[C@@]1(C)C(=O)[C@H](O)C3=C(C)[C@@H](OC(=O)[C@H](O)[C@@H](NC(=O)OC(C)(C)C)c4ccccc4)C[C@@](O)([C@@H](OC(=O)c4ccccc4)[C@H]21)C3(C)C` [Docetaxel (Taxotere)] (concentration: 25 nM), the mean cell size in test [1] came out at 1.14 ± 0.035. Further, the cell count in test [2] was found to be 0.518 ± 0.052.

In turn, `O=C1c2c(O)ccc(O)c2C(=O)c2c(NCCNCCO)ccc(NCCNCCO)c21` [Mitoxantrone·HCl] (concentration: 25 nM) displayed a mean cell size in test [1] of 1.43 ± 0.11. In test [2], the cell count is 0.2 ± 0.063.

In test [1], `COc1ccccc1OCC(O)CN1CCN(CC(=O)Nc2c(C)cccc2C)CC1` (stereo not drawn) [Ranolazine·2HCl] (concentration: 25 µM) had a mean cell size of 0.987 ± 0.031. This molecule also displayed a cell count in test [2] of 0.979 ± 0.084.

Take `CN(C)[C@@H]1C(=O)C(C(N)=O)=C(O)[C@@]2(O)C(=O)C3=C(O)c4c(O)ccc(Cl)c4[C@@H](O)[C@H]3C[C@@H]12` [Demeclocycline·HCl] (concentration: 25 µM): in test [1], the mean cell size is 0.811 ± 0.028. This molecule had a cell count in test [2] of 0.219 ± 0.039.

`CC(=O)Oc1ccccc1C(=O)O` [Aspirin (Acetylsalicylic Acid)] (concentration: 25 µM) showed a mean cell size in test [1] of 0.9355 ± 0.0074. For the same molecule, the cell count in test [2] amounted to 0.97 ± 0.082.

In turn, `O=C(O)c1cc(N=Nc2ccc(O)c(C(=O)O)c2)ccc1O` [Olsalazine·Na] (concentration: 25 µM) returned a mean cell size in test [1] of 0.955 ± 0.036. In addition, the cell count in test [2] came to 0.611 ± 0.042.

`NC[C@H](O)c1ccc(O)c(O)c1` [Norepinephrine Bitartrate Monohydrate] (concentration: 25 µM) displayed a mean cell size in test [1] of 0.967 ± 0.024. For the same molecule, in test [2], the cell count came out at 0.658 ± 0.17.

As for `NS(=O)(=O)c1cc2c(cc1Cl)NCNS2(=O)=O` [Hydrochlorothiazide] (concentration: 25 µM), in test [1], the mean cell size worked out at 0.901 ± 0.044. This molecule also had a cell count in test [2] of 0.411 ± 0.088.

`CC(C)C[C@H](NC(=O)[C@H](Cc1ccccc1)NC(=O)c1cnccn1)B(O)O` [Bortezomib] (concentration: 25 nM) yielded a mean cell size in test [1] of 0.894 ± 0.064. The same molecule showed a cell count in test [2] of 0.112 ± 0.11.

With `C[C@@H](NCCCc1cccc(C(F)(F)F)c1)c1cccc2ccccc12` [Cinacalcet·HCl] (concentration: 25 µM), in test [1], the mean cell size was determined as 1.03 ± 0.051. This molecule had a cell count in test [2] of 0.577 ± 0.089.

In test [1], `Cc1c(O)cccc1C(=O)N[C@@H](CSc1ccccc1)[C@H](O)CN1C[C@H]2CCCC[C@H]2C[C@H]1C(=O)NC(C)(C)C` [Nelfinavir Mesylate] (concentration: 2.5 µM) gave a mean cell size of 1.03 ± 0.015. In test [2], this molecule displayed a cell count of 0.779 ± 0.084.

Take `CC(C)NCC(O)COc1ccc(CC(N)=O)cc1` (racemic) [(±)-Atenolol] (concentration: 25 µM): the mean cell size in test [1] came out at 0.836 ± 0.018. This molecule also gave a cell count in test [2] of 1.14 ± 0.087.

In turn, `CC(C)c1nc(CN(C)C(=O)N[C@H](C(=O)N[C@@H](Cc2ccccc2)C[C@H](O)[C@H](Cc2ccccc2)NC(=O)OCc2cncs2)C(C)C)cs1` [Ritonavir] (concentration: 25 µM) displayed a mean cell size in test [1] of 0.999 ± 0.079. In test [2], this molecule yielded a cell count of 0.564 ± 0.14.

In test [1], `C[C@@H](O)[C@H]1C(=O)N2C(C(=O)O)=C(S[C@@H]3CN[C@H](C(=O)N(C)C)C3)[C@H](C)[C@H]12` [Meropenem] (concentration: 25 µM) came in with a mean cell size of 0.944 ± 0.015. In test [2], this molecule had a cell count of 0.939 ± 0.078.

In the case of `CN1CCC(=C2c3ccccc3C=Cc3ccccc32)CC1` [Cyproheptadine·HCl Sesquihydrate] (concentration: 25 µM), in test [1], the mean cell size came out at 0.935 ± 0.027. The cell count in test [2] was found to be 0.762 ± 0.049.
